# Publication PMC13494018
# Molecular target: PDL1, Q9NZQ7
# Sequence (Q9NZQ7 whole entry): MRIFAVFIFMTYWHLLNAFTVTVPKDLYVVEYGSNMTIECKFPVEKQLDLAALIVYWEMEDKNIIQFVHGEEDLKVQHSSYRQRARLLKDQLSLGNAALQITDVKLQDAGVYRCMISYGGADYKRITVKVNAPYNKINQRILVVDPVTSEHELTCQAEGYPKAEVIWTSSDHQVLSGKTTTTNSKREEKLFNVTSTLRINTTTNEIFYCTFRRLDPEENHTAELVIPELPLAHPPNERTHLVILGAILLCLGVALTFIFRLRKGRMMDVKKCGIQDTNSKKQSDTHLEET
row,Binder,binding in a display sort
1,d8r1_design_ppi_80_dldesign_0_cycle1_af2pred (protein) ETPEEKANALFRAFNNVATYAAAKVPALAAAAAAAIAASADPAKLGAAAAAFAAAAAATPAAAALGTSAQAIADKAVATAK,not found (inactive)
2,d8r1_design_ppi_1247_dldesign_0_cycle1_af2pred (protein) SSNKETSKLIREAMKIIGESLAAARAAVAAGDKAAAQAAVDAGVAKIEELAKKSKDPATKETLLKLAENLRRQGARVIA,not found (inactive)
3,d8r1_design_ppi_1459_dldesign_0_cycle1_af2pred (protein) EKAEKLRKLAKKLKELGKKIAEGDEEEAKKAAKEAAKAAREAGKISPQGKTLEYLGKKTEEAAKAGDKKTAASLADAAAALMEALAD,not found (inactive)
4,d8r1_design_ppi_1032_dldesign_0_cycle0_af2pred (protein) SEEEENKEKAEALEKAAKNTTAIGDEKAAKDAAGKEKGAKAYNGAAALYEAAAKVSSPERAKEFKAKAAEAKAKAAAAQAAAAA,not found (inactive)
5,d8r1_design_ppi_860_dldesign_0_cycle1_af2pred (protein) DEAYELAAKALAEAAKLRAAADAALAAAGAAGAVEAAALFTAAVKVLEETAKKLKELGSSLGDFTAAAAEREAARAAARIAAALA,not found (inactive)
6,d8r1_design_ppi_178_dldesign_0_cycle1_af2pred (protein) ATEAVAQAIVLAAKRAAALPNAATAVANLAALVALLIEDPRVAEGAVEGAKEAAKALEAAGRTEEAKALLSAAEAAVAETAAKRA,not found (inactive)
7,d8r1_design_ppi_1212_dldesign_0_cycle1_af2pred (protein) AAALAEKLVATALAIGDAVLKKYPEAFGAKLAAARALIAADPVAGIRALGEAAAEVAPAEIAPGIRSMLNAIADRAAELLA,not found (inactive)
8,d8r1_design_ppi_763_dldesign_0_cycle1_af2pred (protein) MEKAKELAAKGDALEEEAAKATPEEAAKLYREASKYYAEAARLLLPLGDENPEIGKVVKELMAKASASYQKAVALEA,not found (inactive)
9,d8r1_design_ppi_473_dldesign_0_cycle1_af2pred (protein) STAEYLAQQQAALDATLAALDAAAAAVRTSAAGKALGDAAKKAMEIAKKLPVSVQLAVAQNQLAALQAAL,not found (inactive)
10,d8r1_design_ppi_723_dldesign_0_cycle0_af2pred (protein) GGKSIAEIARIHGARTAAAVLAETGDAAAAAKIKAVAEKAAKEIEKASDNYDKMAEIFRKMVEEIEKITAAAKAAAA,not found (inactive)
11,d8r1_design_ppi_290_dldesign_0_cycle0_af2pred (protein) SREEAERLKEEIERLAREGIAGDAETAARAMREIHELAIRSTELDPEDAAEVNQKAAEAMLRVGDAREAMLAA,not found (inactive)
12,d8r1_design_ppi_888_dldesign_0_cycle1_af2pred (protein) ATEEEKEKLKKLVEELLKAGKEGTVEEAKKAAEKLVEAAKKASLEAVLAGIAEVAKAAAELAKVNPEAAEVAREAAIELAKIALEKAD,not found (inactive)
13,d8r1_design_ppi_460_dldesign_0_cycle1_af2pred (protein) DETGERKATALAAISATVAAAKAAIDANAADPAAAQAALDAAKKALAAIAAKSGLPSVKGVAETAAKKLAAYATAVAAAAA,not found (inactive)
14,d8r1_design_ppi_179_dldesign_0_cycle0_af2pred (protein) STAARNAAAGIAAAAKENPKSGAKLGKGAIDVLAKKDKKEAAEAAKLAAEQAKAAGKEEVAKEMEELAKKVEAEI,not found (inactive)
15,d8r1_design_ppi_877_dldesign_0_cycle0_af2pred (protein) ALRAATEALLAEAERLREEILELGRAAESESVRNFAEGVAREVERLIAEAKAAAADPEAALALAQAALRTAREGLAGVRALTAAKAE,not found (inactive)
16,d8r1_design_ppi_312_dldesign_0_cycle1_af2pred (protein) ALEEALRATAALVGTASQILAKEDPALAKEVAARILATAVKDPAEAAKLLKEVAKEAKERGWPAAEYYAAAAEALKAAAEA,not found (inactive)
17,d8r1_design_ppi_1358_dldesign_0_cycle1_af2pred (protein) AAAESAALAAALAALRKTEVGPFARQYIIYRLLAQVAEAKGDEETAKRAKAKAEELAKAYPEAAAAADAALALAQAALAA,binds (active)
18,d8r1_design_ppi_705_dldesign_0_cycle0_af2pred (protein) MTPSTRAMLHIGRANAAAQALAADPAAAAAAVAEEMAAAAREAAKASPEVREQNLRAMDAAVAALKAANPAVGAAARAAMEEELARL,not found (inactive)
19,d8r1_design_ppi_1301_dldesign_0_cycle1_af2pred (protein) AENEADFNALKRVAQSILDRAAELAAAGADRALVERLAASAVQAAELAAEEGTPEEGAALIAETRAAVAAVLAA,not found (inactive)

row,Binder,binding in a display sort
1,d8r1_design_ppi_1413_dldesign_0_cycle1_af2pred (protein) GSLLEELAKKEEELKDEEKMLKAHENALEIGIKKAEEDPAKGAKILENLAKNAEAAAKKASPEIAKKFKELAERAKKAAKEAKKKAA,not found (inactive)
2,d8r1_design_ppi_1429_dldesign_0_cycle0_af2pred (protein) SSLESEERLRRMAEGIAERTLRVVERLAKEDLETARRAAENTRGLLAKLGPVAAKIGEETWERAEAILAAIA,not found (inactive)
3,d8r1_design_ppi_655_dldesign_0_cycle0_af2pred (protein) SDAKAAAQAAKNGAESATEKANEYEAKGKATGDKALLAKAKTLYDSAATLYAFGTKESGGEYQANLDAAKAKAAAAAALLA,not found (inactive)
4,d8r1_design_ppi_1244_dldesign_0_cycle0_af2pred (protein) EEEEKEEKETYEKAYYLAKAAINAVNTGKEAAVASGKAALIAAGKLIPEWAAEAKAAKTAEEIKAVAEKLAEAAKKKIE,not found (inactive)
5,d8r1_design_ppi_1034_dldesign_0_cycle1_af2pred (protein) DQAFTDAAAAAKALAAIPKYKALGDSLAARVAALAAAAAAARAAGAADPATAAEDAAAAAALAAAAKNIGDFAKAMLKAIEEDE,binds (active)
6,d8r1_design_ppi_1245_dldesign_0_cycle0_af2pred (protein) SVAEQRAELAAIVDRTLAAAAAEDPRAAGRAGAAELARLLARSSDEVKPAANAAIAAFNTLIRDPAAGAAALEAVRAELA,not found (inactive)
7,d8r1_design_ppi_978_dldesign_0_cycle1_af2pred (protein) MKHLEEQRKAAEKVAEKAAKEAEKEIAKVVSEEEAKKLAEKLKEQSKTSNELLVEKHKDLPVEEIEKLAERNAKGLALRALAIAKE,not found (inactive)
8,d8r1_design_ppi_259_dldesign_0_cycle1_af2pred (protein) AAAAARLATALANAIAGTNTIKKASTAKSASQFLAASTDRLATLYAADPALVAKLRAAAAAAKAGVDAGLAAAKEALAAATAAG,not found (inactive)
9,d8r1_design_ppi_136_dldesign_0_cycle1_af2pred (protein) SAAEEAARKSLFAVADSILAANLARAKAAAAAGDAAAAAAALQNTRDGGEMVTKMALARGDEETAAELAARFAAAAAEIAAILAA,not found (inactive)
10,d8r1_design_ppi_1486_dldesign_0_cycle0_af2pred (protein) SEELEKAKEEARKARERLLRLAEEAAAVDPAVAAAGRNAAAGAEKLISTGSLGSARAGKAIAEAAARRAEAVLAAAAAA,not found (inactive)
11,d8r1_design_ppi_1086_dldesign_0_cycle1_af2pred (protein) AAAAVAAAAAAGGEAAMAEFLDLSNPEQGKELKDKAAAKVAALAAANPAVAAQINAAYNAQLARGKALAAEARADK,not found (inactive)
12,d8r1_design_ppi_217_dldesign_0_cycle1_af2pred (protein) GDAVMEAAAAISNAAAAAIAAAKADPAKADEALAAATATAKALADATGKPLVKAVAKGATARVAAVAAAVKAAA,not found (inactive)
13,d8r1_design_ppi_1231_dldesign_0_cycle1_af2pred (protein) MTEEEMAALVQAARDAAKAAAAAAGPAVAPTMAAMVALAEEERDNPGELESIAQSVATAAARAVAAAAAAA,not found (inactive)
14,d8r1_design_ppi_271_dldesign_0_cycle1_af2pred (protein) ADAALAALIAEAAQAAYDDGPRGIAALAGALLRAFPSLSAETLAAIIAATAADPAAAAALIAALAAAHPEAAPALAAELRALLAELA,not found (inactive)
15,d8r1_design_ppi_1444_dldesign_0_cycle0_af2pred (protein) MEELLARIEEALKRAKEVLKEAKKYSPGAEAIAKAALEAAERALALARAGPERAAEAERELRAAENAIAAAEKLLEA,not found (inactive)
16,d8r1_design_ppi_156_dldesign_0_cycle1_af2pred (protein) MEEEKKKEEEEQKEAERMAKALENAIDAIEARVKAAPAAEQPALAKAADNAAAAADVLKKKDPELGQKVKDRANAVLAAARAK,not found (inactive)
17,d8r1_design_ppi_480_dldesign_0_cycle0_af2pred (protein) SEEEERRRRAEEAADEIVAAAKADPAAAAALAAEFVATSSEEERRLLANILAQKAFEDDAGLTALRAFSLALAEAVA,not found (inactive)
18,d8r1_design_ppi_433_dldesign_0_cycle0_af2pred (protein) SEEEERKEIEEEGRAMARALRTSARHHAELAKKDPAAGRAAFDADAAAIRAGATPEQQPLVDAAVAEGRALLDAVEAAL,not found (inactive)
19,d8r1_design_ppi_660_dldesign_0_cycle1_af2pred (protein) EQAELEALAAAAKAAAAQAYALALASRAQAPAAYAALQQAFALAAQLPEEVAAELKAAAAQALADGLLAREKAE,not found (inactive)
